Structures are written as SMILES.

The target in the test is AMP-activated protein kinase, AMPK (Homo sapiens) (UniProt P54646+O43741+P54619+Q9UGJ0+Q9Y478+Q13131+Q9UGI9). Description: AMP-dependent Kinase enzyme assay. An in vitro enzyme assay that detects ADP turnover that is directly proportional to AMPK activity. This uses naive AMPK that is activated during the assay with MK-8722. The format is functional. Details: scale not given: direction of the effect not stated beside the values. As to conditions: 30 µM.
In the case of `Cc1ccc(C)c(CC(=O)NC2CCC(N3C(=O)CCC3=O)CC2)c1` (stereo unspecified), the Percent Effect was -3.29%.

Take `Cc1nc(N)cc(NCc2csc(N(C)C)n2)n1`: the Percent Effect was -14.5%.

As to `CCS(=O)(=O)N1CCCN(CCCOC)CC1`, the Percent Effect was 19%.

With `CN(C)CCNC(=O)CCC1CCN(C(=O)c2ccc(O)cn2)CC1`, the Percent Effect is 7.4%.

Turning to `CCS(=O)(=O)NCc1nc(C)cc(N2CCCC2)n1`, the Percent Effect is 2.4%.

As to `CCCSCC(=O)N1CCCC(CO)(CCC)C1` (stereo unspecified), the Percent Effect was determined as 7%.

As to `Cc1ccc(-c2cc(CS(=O)(=O)NC3CCCNC3=O)on2)cc1` (stereo unspecified), the Percent Effect came to 5.82%.

In the case of `COc1ccc2c(c1OC)Cc1c-2nc(N)c(C#N)c1C1CCOC1` (stereo unspecified), the Percent Effect amounted to 24.3%.

As to `Cc1nn(C)c(Cl)c1C(=O)NCC1(C(N)=O)CCOCC1`, the Percent Effect is -1.15%.

In the case of `CC(C)N(Cc1ccc(C(=O)O)o1)C(C)C`, the Percent Effect came to 2.21%.

Take `CCc1nc2n(n1)CC(NCC1=Cc3ccc(OC)cc3OC1)CC2` (stereo unspecified): the Percent Effect turned out to be 8.35%.

Consider `CN(C)CC1(O)CCCN(C(=O)CCn2cc(Cl)cn2)C1` (stereo unspecified), for which the Percent Effect stood at 4.94%.

For `COc1cc(-c2cccc3c2OC(CN)C3)cc(OC)c1OC` (stereo unspecified), the Percent Effect is -5.11%.

Turning to `Cc1noc(C2CCN(Cn3cc(Br)cn3)CC2)n1`, the Percent Effect was 18.3%.

On to `Cc1nsc(N2CCCN(C(=O)CCc3ccsc3)CC2)n1`, for which the Percent Effect was -4.46%.

For `Cc1cc(NC(C)c2csc(C)n2)n2nc(C)c(C)c2n1` (stereo unspecified), the Percent Effect amounted to 10%.

Turning to `CCN(CC(=O)NC)C(=O)c1csc(Cc2ccccc2)n1`, the Percent Effect was -5.87%.

With `Cc1cc2ccccc2n1CCC(=O)N1CCCC(O)(CN(C)C)CC1` (stereo unspecified), the Percent Effect was found to be 0.58%.

As to `COCCn1ccnc1C1CCN(C(=O)CSc2nnc(C)o2)CC1`, the Percent Effect is -0.22%.

Take `Cn1ccnc1-c1nc(N2CCCCC2)ncc1-c1ccccc1F`: the Percent Effect came to 9.62%.

Regarding `O=C(CCN1CCCO1)N1CC[C@@H](CNC(=O)N2CCCC2)[C@H](O)C1`, the Percent Effect was -5.68%.

Values taken from ChEMBL document CHEMBL3988442, “University of Dundee, Small-Polar-MMV Screening Library” (2021).
